Inhibition data for six compounds are collected here from PubChem BioAssay.

A number with no mark means an inactive call. The source made the active and inactive calls. Cut-off read from the data, not from the text of the source, unless noted: active = inhibition above about 36%; inactive = the rest.

The target of assay [1] is Nuclear receptor coactivator 3 (Homo sapiens) (UniProt Q9Y6Q9). Put plainly: NCOA3 GAL4-fusion reporter inhibition – cell-based, luminescence, quadruplicate, confirmation (AID 588792;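 active = mean inhibition over 43.08%, the solvent-only control mean plus 3 SD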;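 note: 0% = DMSO treated cells and 100% = gossypol at 36 µM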). The conditions noted are these: HEK293 GAL4-SRC3 luciferase reporter, at 3.6 µM, stronger effect = higher value.
Assay [2] concerns transactivating tegument protein VP16 (Human herpesvirus 1), Gal4-VP16 luciferase reporter. The assay can be described thus: repression of VP16-driven luciferase reporter – cell-based, luminescence, high throughput, counter-screen for SRC3 inhibitor project (AID 588794; in the data active = inhibition above about 30%). The conditions noted are these: mammalian cells, at 3.6 µM, stronger effect = higher value. For orientation: Reporter assays use an easily measured gene product as a stand-in for the process of interest.

Assay [3] addresses Nuclear receptor coactivator 1 (Homo sapiens) (UniProt Q15788). The assay can be described thus: NCOA1 GAL4-fusion reporter inhibition – cell-based, luminescence, quadruplicate, confirmation (AID 588820;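 active = mean inhibition above 46.68%, the untreated control wells mean plus 3 SD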;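 note: 0% = DMSO wells and 100% = gossypol 36 µM treated wells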). The conditions noted are these: HEK293 GAL4-SRC1 luciferase reporter, at 3.6 µM, stronger effect = higher value.
Assay [4] is described as follows: repression of VP16-driven luciferase reporter – cell-based, luminescence, high throughput, counter-screen for SRC1 inhibitor project (AID 588824; in the data active = inhibition above about 25%). The conditions noted are these: cell-based VP16 transactivation luciferase luminescence; at 3.6 µM; stronger effect = higher value.
A short description of assay [5]: StAR promoter reporter inhibitors, counter-screen for LRH-1 inverse agonist project, cell-based, luminescence, high throughput (AID 651611; in the data active = inhibition above about 28%). The conditions noted are these: StAR promoter luciferase reporter counterscreen, at 3.6 µM, stronger effect = higher value. (In general: Counterscreens check selectivity or assay interference.)
Assay [6] has as its target Nuclear receptor subfamily 5 group A member 2 (Homo sapiens) (UniProt O00482). Put plainly: NR5A2 activity suppression in reporter cells – cell-based, luminescence, confirmation (AID 651613; in the data active = inhibition above about 42%;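 note: HEK293T cells co-transfected with LRH-1 and StAR promoter luciferase reporter; 0% = vehicle wells and 100% = parental cells lacking receptor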). The conditions noted are these: cell-based LRH-1 luciferase reporter, inverse agonism; at 3.6 µM; stronger effect = higher value.
Assay [7] addresses Steroidogenic factor 1 (Homo sapiens) (UniProt Q13285). Put plainly: inverse agonism at SF1 nuclear receptor – cell-based, luminescence, high throughput, counter-screen for LRH-1 inverse agonist project (AID 651614; in the data active = inhibition above about 44%;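 note: cells cotransfected with StAR promoter reporter and SF1 expression vector; 0% = vehicle on cells with receptor and 100% = vehicle on cells lacking receptor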). The conditions noted are these: cell-based SF1 luciferase reporter, at 3.6 µM, stronger effect = higher value.
Assay [8] in a line: compounds suppressing VP16-driven luciferase signal – cell-based, luminescence, high throughput, counter-screen for LRH-1 inverse agonist project (AID 651615; in the data active = inhibition above about 33%). The conditions noted are these: Gal4-VP16 luciferase reporter cells, at 3.6 µM, stronger effect = higher value.
For assay [9], the system named is transactivating tegument protein VP16 (Human herpesvirus 1). The assay can be described thus: compounds suppressing VP16-driven luciferase signal – cell-based, luminescence, single concentration, counter-screen for SRC2 inhibitor project (AID 652007). The conditions noted are these: cell-based VP16 transactivation luciferase reporter, at 8.9 µM, stronger effect = higher value.

The target in assay [10] is Nuclear receptor coactivator 2 (Homo sapiens) (UniProt Q15596). Put plainly: inhibition of GAL4-SRC2 driven luciferase expression – cell-based, luminescence, HEK293, triplicate, confirmation (AID 652008;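 active = mean inhibition above 46.5%, the solvent-only control mean plus 3 SD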;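 note: 0% = DMSO-treated cells and 100% = Gossypol at 36 µM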). The conditions noted are these: HEK293 GAL4-SRC2 luciferase reporter, at 8.9 µM, stronger effect = higher value.

Sequence of Nuclear receptor coactivator 3 (Homo sapiens) (Q9Y6Q9 whole entry, looked up, the tested form may be a part): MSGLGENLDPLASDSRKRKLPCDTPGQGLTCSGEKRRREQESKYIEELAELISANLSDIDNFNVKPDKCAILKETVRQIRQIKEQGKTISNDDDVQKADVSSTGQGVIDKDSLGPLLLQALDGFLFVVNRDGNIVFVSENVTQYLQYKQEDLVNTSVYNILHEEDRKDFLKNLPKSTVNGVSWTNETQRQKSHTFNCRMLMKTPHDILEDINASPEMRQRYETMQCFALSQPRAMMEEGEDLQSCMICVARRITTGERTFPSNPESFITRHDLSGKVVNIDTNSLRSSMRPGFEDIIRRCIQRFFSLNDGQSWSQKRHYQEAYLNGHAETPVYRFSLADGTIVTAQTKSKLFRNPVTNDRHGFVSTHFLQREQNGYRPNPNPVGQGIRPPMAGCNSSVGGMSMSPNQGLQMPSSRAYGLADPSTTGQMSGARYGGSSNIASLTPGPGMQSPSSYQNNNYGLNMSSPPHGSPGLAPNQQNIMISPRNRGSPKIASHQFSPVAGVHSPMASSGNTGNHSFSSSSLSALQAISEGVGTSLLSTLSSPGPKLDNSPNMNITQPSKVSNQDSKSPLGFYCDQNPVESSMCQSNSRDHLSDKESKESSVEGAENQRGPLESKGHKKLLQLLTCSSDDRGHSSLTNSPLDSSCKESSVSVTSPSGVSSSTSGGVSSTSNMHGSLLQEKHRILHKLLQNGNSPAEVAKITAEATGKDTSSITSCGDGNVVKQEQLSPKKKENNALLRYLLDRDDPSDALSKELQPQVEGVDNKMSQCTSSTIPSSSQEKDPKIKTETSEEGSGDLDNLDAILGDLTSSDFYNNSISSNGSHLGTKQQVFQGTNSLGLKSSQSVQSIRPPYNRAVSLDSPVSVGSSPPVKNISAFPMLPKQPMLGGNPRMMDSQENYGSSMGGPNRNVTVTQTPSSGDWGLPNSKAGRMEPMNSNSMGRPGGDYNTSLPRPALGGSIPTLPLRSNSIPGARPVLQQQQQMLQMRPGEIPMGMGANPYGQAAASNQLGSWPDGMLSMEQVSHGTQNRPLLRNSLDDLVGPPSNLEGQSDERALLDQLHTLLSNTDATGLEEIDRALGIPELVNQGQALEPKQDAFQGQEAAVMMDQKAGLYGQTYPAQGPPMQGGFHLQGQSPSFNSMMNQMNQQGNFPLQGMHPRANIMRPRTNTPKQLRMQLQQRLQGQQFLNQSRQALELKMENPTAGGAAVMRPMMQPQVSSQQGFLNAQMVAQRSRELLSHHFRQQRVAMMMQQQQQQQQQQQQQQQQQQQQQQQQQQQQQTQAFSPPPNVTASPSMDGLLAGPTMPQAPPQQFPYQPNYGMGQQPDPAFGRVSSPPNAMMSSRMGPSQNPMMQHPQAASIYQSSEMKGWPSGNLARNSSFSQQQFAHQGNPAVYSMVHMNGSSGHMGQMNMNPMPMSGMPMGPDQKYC
Sequence of Nuclear receptor subfamily 5 group A member 2 (Homo sapiens) (O00482 whole entry, looked up): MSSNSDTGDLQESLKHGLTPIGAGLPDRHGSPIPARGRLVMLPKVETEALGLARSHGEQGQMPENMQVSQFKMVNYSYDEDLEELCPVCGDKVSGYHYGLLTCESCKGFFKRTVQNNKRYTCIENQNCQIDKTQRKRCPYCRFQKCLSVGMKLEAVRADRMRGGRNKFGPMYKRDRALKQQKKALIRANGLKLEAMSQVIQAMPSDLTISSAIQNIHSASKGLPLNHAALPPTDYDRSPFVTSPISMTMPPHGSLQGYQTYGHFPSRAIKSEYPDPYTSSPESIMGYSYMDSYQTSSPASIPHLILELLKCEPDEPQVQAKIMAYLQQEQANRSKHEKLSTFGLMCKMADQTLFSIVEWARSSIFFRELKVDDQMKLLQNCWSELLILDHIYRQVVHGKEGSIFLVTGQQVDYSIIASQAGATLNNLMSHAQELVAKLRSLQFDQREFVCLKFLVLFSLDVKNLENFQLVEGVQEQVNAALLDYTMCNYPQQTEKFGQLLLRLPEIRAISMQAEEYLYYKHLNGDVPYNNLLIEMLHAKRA
Sequence of Steroidogenic factor 1 (Homo sapiens) (Q13285 whole entry, looked up, the tested form may be a part): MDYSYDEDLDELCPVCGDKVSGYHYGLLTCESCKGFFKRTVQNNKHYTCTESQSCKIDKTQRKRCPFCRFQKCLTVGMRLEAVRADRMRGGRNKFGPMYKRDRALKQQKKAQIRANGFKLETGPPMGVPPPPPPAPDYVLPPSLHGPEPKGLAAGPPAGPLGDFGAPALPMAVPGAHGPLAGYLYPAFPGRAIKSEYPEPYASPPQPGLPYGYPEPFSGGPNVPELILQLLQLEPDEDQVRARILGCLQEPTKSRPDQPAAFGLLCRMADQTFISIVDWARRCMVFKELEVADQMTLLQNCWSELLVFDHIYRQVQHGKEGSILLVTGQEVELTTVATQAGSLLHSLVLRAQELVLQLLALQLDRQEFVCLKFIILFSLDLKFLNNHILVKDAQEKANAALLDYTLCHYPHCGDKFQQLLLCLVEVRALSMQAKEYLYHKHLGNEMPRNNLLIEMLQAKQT
Sequence of Nuclear receptor coactivator 1 (Homo sapiens) (Q15788 whole entry, looked up, the tested form may be a part): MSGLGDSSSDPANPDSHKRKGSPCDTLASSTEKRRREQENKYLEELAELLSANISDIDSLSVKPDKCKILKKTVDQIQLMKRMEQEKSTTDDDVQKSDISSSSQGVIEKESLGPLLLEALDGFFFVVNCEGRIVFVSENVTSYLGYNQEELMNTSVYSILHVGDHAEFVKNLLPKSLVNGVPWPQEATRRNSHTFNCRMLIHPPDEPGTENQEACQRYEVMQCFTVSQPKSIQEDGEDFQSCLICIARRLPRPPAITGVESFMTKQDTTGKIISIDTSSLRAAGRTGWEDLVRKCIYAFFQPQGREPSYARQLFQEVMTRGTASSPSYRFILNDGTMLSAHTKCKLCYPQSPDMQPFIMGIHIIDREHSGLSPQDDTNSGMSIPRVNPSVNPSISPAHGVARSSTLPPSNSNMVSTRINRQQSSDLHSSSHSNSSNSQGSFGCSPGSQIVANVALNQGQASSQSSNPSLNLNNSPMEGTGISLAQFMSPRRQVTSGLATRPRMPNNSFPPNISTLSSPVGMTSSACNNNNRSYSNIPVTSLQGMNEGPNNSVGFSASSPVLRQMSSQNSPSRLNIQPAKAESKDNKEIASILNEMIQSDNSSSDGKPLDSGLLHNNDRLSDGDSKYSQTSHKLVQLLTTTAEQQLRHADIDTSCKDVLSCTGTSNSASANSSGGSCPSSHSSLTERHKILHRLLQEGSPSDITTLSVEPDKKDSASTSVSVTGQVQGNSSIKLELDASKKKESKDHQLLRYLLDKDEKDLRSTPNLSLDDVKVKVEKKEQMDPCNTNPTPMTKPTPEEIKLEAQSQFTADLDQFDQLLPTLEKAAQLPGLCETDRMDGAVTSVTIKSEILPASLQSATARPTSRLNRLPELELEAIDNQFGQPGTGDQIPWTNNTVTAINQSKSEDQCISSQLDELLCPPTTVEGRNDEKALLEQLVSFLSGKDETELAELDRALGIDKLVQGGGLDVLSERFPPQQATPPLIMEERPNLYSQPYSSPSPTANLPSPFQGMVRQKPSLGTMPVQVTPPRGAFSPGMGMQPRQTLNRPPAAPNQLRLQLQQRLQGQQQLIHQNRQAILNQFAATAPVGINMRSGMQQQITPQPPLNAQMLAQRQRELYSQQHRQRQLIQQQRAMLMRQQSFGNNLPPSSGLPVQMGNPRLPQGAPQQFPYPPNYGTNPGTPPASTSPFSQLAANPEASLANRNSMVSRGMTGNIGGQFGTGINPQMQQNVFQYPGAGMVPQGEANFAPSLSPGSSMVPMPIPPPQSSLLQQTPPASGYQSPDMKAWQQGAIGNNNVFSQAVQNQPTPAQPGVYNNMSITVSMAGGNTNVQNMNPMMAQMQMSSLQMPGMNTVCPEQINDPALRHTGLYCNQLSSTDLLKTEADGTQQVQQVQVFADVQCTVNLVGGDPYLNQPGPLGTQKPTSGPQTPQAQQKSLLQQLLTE

Consider `O=C(CCl)Nc1cc(SCC(O)CO)cc([N+](=O)[O-])c1` (stereo unspecified), for which the inhibition – broadly, the drop in the measured response relative to a control, in per cent – in assay [1] was 91.6% (active); in assay [2], 72.7% (active); in [3], 56.9% (active); in [4], 78.6% (active); in assay [5], 95.8% (active); in assay [6], 110% (active). Further, the inhibition is 97.7% (active) in assay [7], 98.2% (active) in assay [8], 79% (active) in assay [9] and 67.5% (active) in assay [10].
Consider `N#Cc1c(NC(=O)CSc2ncn[nH]2)sc2c1CCCCC2`, for which the inhibition was 51.8% (active) in assay [1]; 65.9% (active) in assay [2]; 28.3% in assay [3]; 59% (active) in [4]; 29.9% (active) in assay [5]; 62.8% (active) in assay [6]. The inhibition in [7] is 50.1% (active); in [8] it was 60.7% (active); in assay [9], 87.6% (active); in assay [10] it was 88% (active).
In the case of `Cc1[nH]c2ccccc2c(=O)c1C(=O)/C=C/c1ccccc1`, the inhibition in [1] is 76.1% (active); in [2], 58% (active); in assay [3], 73.7% (active); in assay [4] it was 59.6% (active); in [5] it was 76.2% (active); in [6], 90.2% (active). The inhibition in assay [7] is 82.9% (active); in [8], 77.8% (active); in assay [9], 39% (active); in assay [10], 72.7% (active).
For `CCCS(=O)(=O)c1cnc(C2COc3ccccc3O2)nc1N` (stereo unspecified), the inhibition in assay [1] is 61.5% (active); in assay [2] it was 44.9% (active); in assay [3], 18.9%; in assay [4] it was 33.6% (active); in assay [5] it was 43.2% (active); in assay [6], 2.93%. Moreover, the inhibition is 36.5% in assay [7], 23.1% in assay [8], 37.2% (active) in assay [9] and 75% (active) in assay [10].
As to `CN(c1ncnc(N)c1[N+](=O)[O-])C1CCCCC1`, the inhibition is 82.5% (active) in [1]; 59.7% (active) in assay [2]; 69.9% (active) in assay [3]; 55.3% (active) in assay [4]; 32.3% (active) in [5]; 56.7% (active) in [6]. In addition, the inhibition is 44.1% (active) in [7], 72.2% (active) in assay [8], 28.4% in assay [9] and 59.8% (active) in assay [10].
In the case of `O=[N+]([O-])c1ccc2ncnc(N3CCN(Cc4ccc5c(c4)OCO5)CC3)c2c1`, the inhibition in [1] was 74.2% (active); in assay [2], 53.2% (active); in assay [3], 64.4% (active); in assay [4], 64.9% (active); in assay [9], 8.73%; in [10] it was 54.2% (active).
